High-throughput results (PubChem BioAssay)
SW480 rereplic – inducers of DNA re-replication in SW480 colon cancer cells. SW480 DNA re-replication, Hoechst DNA content imaging, 48 h. actives 1.8% (n = 340,000). Potency, µM (doses to about 46.1 µM), for inactives: at the highest dose re-replication activation, usual class: activators; further: potency means the concentration at half of the fitted maximal effect; % of control where 0% means no effect; nearly all actives have a fitted effect of over 55% in size
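Treated cells incubate 48 hr (37 C, 5% CO2), are stained 40 min with Hoechst, and nuclear fluorescence is enumerated; a rise in nuclei with high DNA signal marks re-replication.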
IL1B secr inh – blocks inflammasome-driven IL-1 beta release. THP-1 LPS/ATP IL-1B secretion, AlphaLISA, 16 h; stronger effect = lower value. activity change, % at 57.5 µM. actives 4.7% (n = 360,000); in the data active means activity change below about -50%; inconclusive means mostly about -30% to -49%; further: on the % scale 0 is the no-effect control and ±100 the full control effect
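Secreted IL-1B measured by AlphaLISA bead assay after 16 h compound exposure of THP-1 cells; compounds (final up to 57.5 uM) added 1 h before LPS (250 ng/mL) and ATP (1.25 mM) stimulation; lower signal means less secretion.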
TDP1 cell noCPT – qHTS for Inhibitors of human tyrosyl-DNA phosphodiesterase 1 (TDP1): qHTS in cells in absence of CPT; DT40 Tdp1-/- hTDP1 cells, no CPT, ATP luminescence, 48 h; Potency, µM (highest dose often 46.2 µM), without a hit: top-dose activity change, negative = growth inhibition, most hits filed as inhibitors; actives 15% (n = 420,000); AID 686978, 2013; further: potency means the concentration at half of the fitted maximal effect; on the % scale 0 is the no-effect control and ±100 the full control effect; nearly all actives have a fitted effect of over 55% in size
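A cellular qHTS used chicken DT40 cells lacking endogenous Tdp1 but carrying stably transfected human TDP1. Compounds were applied without camptothecin, and cell growth kinetics were judged by ATP-dependent luminescence after ≥48 hr.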
MCF10A rereplic – inducers of DNA re-replication in MCF 10A breast cells. MCF 10A DNA re-replication, Hoechst nuclear intensity, 48 h. actives 2.9% (n = 350,000). Potency, µM (series often up to 46.1 µM), without a hit: at the highest dose activity, positive = re-replication, most hits filed as activators; further: potency means the concentration at half of the fitted maximal effect; % of control where 0% means no effect; nearly all actives have a fitted effect of over 50% in size
Chronic BCR inh – blocks chronic active B-cell receptor signaling; ABC-DLBCL IkBa-CBG/CBR reporter, luminescence ratio, 4 h; Potency, µM (doses to about 46.1 µM), for inactives: at the top dose activity change, negative = inhibition, hits mostly inhibitors; actives 0.05% (n = 340,000); active means well fitted inhibition curve with a large enough effect in the signal ratio, with a control signal flat, not every such curve was filed as active; inconclusive means small, poorly fitted or top-dose-only effect, or effect the other way, or a change in a side signal; the % refers to the signal ratio;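 further: potency means the concentration at half of the fitted maximal effect; plate controls were basal doxycycline-induced cells for no effect and cells given 10 µM MG132 for full effect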
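Doxycycline induced both beetle luciferases in TMD8 lymphoma cells; IKK-driven degradation limits the IkappaBalpha-fused green signal, while red luminescence normalises for cell number and nonspecific effects. Compounds tested up to 46 uM, 4 hrs.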
DT40 TDP1 CPT – growth inhibition of DT40 Tdp1-/-;hTDP1 cells with camptothecin (screen for TDP1 inhibitors); actives 12% (n = 420,000); chicken DT40 Tdp1-/-;hTDP1 cells + 20 nM CPT, ATP luminescence, 48 h; Potency, µM (series often up to 46.2 µM), for the others: top-dose activity change, negative = growth inhibition, hits mostly inhibitors; further: potency means the concentration at half of the fitted maximal effect; on the % scale 0 is the no-effect control and ±100 the full control effect; nearly all actives have a fitted effect of over 55% in size
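Chicken DT40 Tdp1-/- cells stably complemented with human TDP1 were seeded at 400 cells/well in medium containing 20 nM camptothecin, exposed to pin-transferred compounds, and grown at 37 °C for at least 48 hr. Viability was read as ATP luminescence.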
Active calls of the source: *; i = inactive; u = inconclusive; x = no result given; ! = not active in a repeat; [ ] = dose if it differs, or a comment. Compounds with a hit are over-represented: about 19% of the library has one in this group of screens. Unless noted, the call rests on the fitted dose curve; in most records, active means well fitted curve in the direction sought with a large enough effect; inconclusive means small, poorly fitted or top-dose-only effect, or another doubt; inactive means no such curve, though single readings can be large; an effect the other way counts as inactive or inconclusive.

SMILES	SW480 rereplic	IL1B secr inh	TDP1 cell noCPT	MCF10A rereplic	Chronic BCR inh	DT40 TDP1 CPT
CCn1cc(C(=O)NCc2ccc3c(c2)OCO3)c(=O)c2cc(S(=O)(=O)N3CCOCC3)ccc21	-3%	u	-17%	-1%	3%	-41%
O=C(Cc1ccccc1)Nc1cccc([N+](=O)[O-])c1	-2%	-15	14%	-10%	u	5%
CCOC(=O)CN1C(=O)C(Sc2n[nH]c(-c3ccccc3)n2)CCc2ccccc21 (configuration not stated)	-1%	u	21µM*	22%	9%	21µM*
C=CCn1c(-c2sc3nc(C)cc(C)c3c2N)n[nH]c1=S	26%	16	u	9.2µM*	u	-19%
O=C(CSc1nnc(COc2ccc(F)cc2)o1)N1c2ccccc2CCc2ccccc21	14%	-12	16µM*	u	1%	u
COc1ccc(OC)c(NC(=O)CN(c2ccc(C)cc2)S(=O)(=O)c2c(C)noc2C)c1	9%[9.22 µM]	0	u	-3%	u	u
Cc1cc(NC(=O)COC(=O)c2ccccc2OCCOc2ccccc2)ccc1Br	x	x	u	x	x	-9%
COc1cccc(Cn2cnc(-c3ccccc3OC)c2C2CC2)c1	x	0	21µM*	x	x	u
COc1ccccc1NC(=O)C1=C(C)Nc2nc(SCc3ccccc3F)nn2C1c1cccnc1 (configuration not stated)	x	x	10µM*	x	x	15µM*
O=c1cc(O)c(Cl)c[nH]1	1%	x	-12%	1%	x	3%
COc1cccc(OC2(C)CCN(Cc3ccc(-c4ccccn4)cc3)C2)c1 (configuration not stated)	x	-12	u	x	x	21µM*
CC(=O)N1c2ccc(S(=O)(=O)N3CCCCCC3)cc2CC1C(=O)NCc1ccccc1F (configuration not stated)	x	x	-18%	x	x	-31%
CC(=O)N1CCc2cc(Br)cc(S(=O)(=O)N3CCN(c4cc(C)ccc4C)CC3)c21	x	x	4%	x	x	7%
Cc1ccc2[nH]cc(C(c3ccccc3)c3ccc(Cl)s3)c2c1 (configuration not stated)	x	x	15µM*	x	x	u
O=C(N[C@H](CO)[C@H](O)c1ccc([N+](=O)[O-])cc1)C(Cl)Cl	-38%	4	11µM*	u	x	7.5µM*!
CCC(C)(C)C1CCc2[nH]nc(C(=O)NCc3ccccn3)c2C1 (configuration not stated)	2%	15	23µM*	u	0%	15µM*
CCOC(=O)N1CC=C2C(C#N)=C(N)C(C#N)(C#N)[C@H](c3ccc(OC(C)C)c(OCC)c3)[C@H]2C1	u	1	u	u	u	-114%
O=C(NCC1CC1)c1ccc(-c2cn[nH]c2)c2ccoc12	x	11	u	x	x	u
Cc1ccc(NC(=S)NC(NC(=O)c2ccco2)C(Cl)(Cl)Cl)cc1 (configuration not stated)	9%	-3	u	16µM*	u	16µM*
CCC(C)NC(=O)c1cn(CC)c2ccc(S(=O)(=O)N3CCc4ccccc4C3)cc2c1=O (configuration not stated)	x	x	u	x	x	21µM*
CCOC(=O)C(CC(=O)Nc1nc(C(C)=O)c(C)s1)C(C)c1ccccc1 (configuration not stated)	-1%	48	u	15%	-2%	6%
CCn1c(CCNC(=O)c2cccs2)nnc1SCC(=O)Nc1nc(-c2ccccc2)cs1	-1%	-30	10µM*	u	u	16µM*
CN(C)C1CN(Cc2cn(Cc3cccc(C(F)(F)F)c3)nn2)S(=O)(=O)C1 (configuration not stated)	x	9	-11%	x	x	-4%
Cc1ccc(C)c(OCc2cc(C(=O)N3CC[C@@H]4CCCC[C@H]4C3)no2)c1	-14%	i	26µM*	u	3%	u
CCc1ccc(CN2CCC(n3nccc3NC(=O)c3ccccc3Cl)CC2)cc1	2%	-50*	u	u	0%	23µM*
SMILES	SW480 rereplic	IL1B secr inh	TDP1 cell noCPT	MCF10A rereplic	Chronic BCR inh	DT40 TDP1 CPT
Cn1cc(S(=O)(=O)c2ccc(Cl)cc2)c(=O)c2cc(F)c(N3CCCC3)cc21	x	x	16µM*	x	x	21µM*
CC1CC(C)CN(CCC(=O)Nc2ccc(Br)cc2)C1 (configuration not stated)	-1%	-54*	u	-3%	-1%	u
CCc1ccc(OCC(=O)NC(C)(C)C)cc1	-2%	-7	-1%	-1%	u	-8%
N#Cc1c(NC(=O)c2ccc([N+](=O)[O-])o2)sc2c1CCC2	10µM*	-94*	10µM*	21µM*	u	18µM*
CN(C)c1ccc(NC(=O)CN2C(=O)CC(c3ccccc3)=Nc3ccccc32)cc1	-2%	-5	-21%	u	0%	2%
CN[C@@H](CO)C(=O)NC[C@H]1O[C@@H](n2cnc3c(=O)[nH]c(N)nc32)[C@H](O)[C@@H]1O	x	19	6%	x	x	0%
Cc1ccc(CSc2nc3cccnc3n2Cc2nc(-c3ccccc3F)oc2C)cc1	x	x	3.7µM*	x	x	4.6µM*
CC(=O)NCCNC(=O)C1(C)Cc2c(-c3ccc(NC(C)=O)cc3)ccnc2O1 (configuration not stated)	x	29	u	x	x	-1%
Cc1c(C(=O)Nc2nc(-c3ccccn3)cs2)oc2ccccc12	17%	181	3.7µM*	23µM*	9%	5.2µM*
COc1cccc(-c2nnc(NC(=O)c3ccc4ncsc4c3)o2)c1	-12%	7	15µM*	6.5µM*	u	16µM*
Cc1cccc(C)c1NC(=O)C(CCc1ccccc1)N1CCC(c2ccccc2)CC1 (configuration not stated)	x	2	18µM*	x	x	16µM*
Cc1nn(C(C)C(=O)N2CCN(c3ccc(F)cc3)CC2)c(=O)c2c1sc1ccccc12 (configuration not stated)	x	x	-24%	x	x	-20%
O=C(c1c[nH]c(C(=O)C(Cl)(Cl)Cl)c1)c1c(F)cccc1F	u	-99*	21µM*	u	u	u
CCN1c2ccccc2-c2nc3ccccc3n2C1c1ccco1 (configuration not stated)	u	-15	16µM*	u	7%	21µM*
CCS(=O)(=O)Nc1ccc(-c2cc(-c3ccccc3)c3cc(C)ccc3n2)cc1	u	0	u	15µM*	18%	u
